The values below come from PubChem BioAssay (NCI).

Among the test systems are NCI-H23 lung; NCI-H226 lung; NCI-H322M lung; HOP-62 NSCLC; NCI-H460 lung; HOP-92 NSCLC; NCI-H522 lung; A549/ATCC NSCLC; 786-0 renal; COLO 205 colon; DU-145 prostate; K-562 leukemia; MDA-MB-231 breast; RXF 393 renal; SF-268 CNS; SF-539 CNS; UACC-257 melanoma; M14 melanoma; MALME-3M melanoma; SF-295 CNS.
Common to all, as to assay: NCI-60 one-dose screen, 48 h (100 = growth as untreated, 0 = no growth, -100 = all killed)
Common to all, as to settings: 10 µM unless noted

This is part of a sample that, as a whole, favours compounds with a hit. Of some 83,000 tested, about 20% had one in any assay.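 Step 1: grow cells in 96-well plates. Step 2: add test compound at a single concentration. Step 3: incubate 48 h. Step 4: record percent growth.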 Unmarked numbers belong to inactive results. The source made the active and inactive calls. Rule for the calls: active = growth percent below 10; inactive = the rest.

As for `OCCOSCCO`, the growth in the assay on NCI-H23 lung is 107%; in the assay on NCI-H226 lung, 102%; in the assay with NCI-H322M lung, 119%; in the assay on HOP-62 NSCLC, 104%; in the assay with NCI-H460 lung, 111%; in the assay on HOP-92 NSCLC it was 124%. For the same molecule, the growth was 96.1% with NCI-H522 lung; 111% in the assay on A549/ATCC NSCLC; 100% in the assay with 786-0 renal; 119% with COLO 205 colon; 122% with DU-145 prostate; 102% with K-562 leukemia. In addition, the growth was 121% in the assay with MDA-MB-231 breast; 100% in the assay on RXF 393 renal; 119% in the assay on SF-268 CNS; 100% in the assay with SF-539 CNS; 102% with UACC-257 melanoma; 100% in the assay with M14 melanoma.
For `O=C(Cc1nc2cc(Cl)c(Cl)cc2nc1CC(=O)c1ccccc1)c1ccccc1`, the growth with NCI-H23 lung was 77.3%; in the assay on NCI-H226 lung, 70.4%; with NCI-H322M lung, 80.9%; in the assay with HOP-62 NSCLC, 70.5%; in the assay on NCI-H460 lung it was 73.4%; in the assay with HOP-92 NSCLC, 67.3%. Besides, the growth with NCI-H522 lung was 58.2%; in the assay on A549/ATCC NSCLC it was 74.4%; in the assay on 786-0 renal it was 67.6%; in the assay on COLO 205 colon, 76.3%; in the assay on DU-145 prostate, 82.5%; in the assay on K-562 leukemia, 47.4%. For the same molecule, the growth in the assay on MALME-3M melanoma was 67.5%; with RXF 393 renal, 81.1%; in the assay on SF-268 CNS, 79.2%; with SF-295 CNS, 69.5%; in the assay on SF-539 CNS it was 62.1%; in the assay on UACC-257 melanoma it was 93.6%. In addition, in the assay on M14 melanoma, the growth is 75.2%.
As for `CC(/C=N/NC(N)=S)Cc1ccc(C(C)C)cc1` (stereo unspecified), the growth with NCI-H23 lung was 51%; in the assay on NCI-H226 lung, 66.6%; in the assay with NCI-H322M lung, 104%; in the assay on HOP-62 NSCLC it was 89.1%; in the assay with NCI-H460 lung it was 82.8%; in the assay on HOP-92 NSCLC, 69.9%. For the same molecule, the growth with NCI-H522 lung is -26.6% (active); with A549/ATCC NSCLC, 89.5%; in the assay on 786-0 renal, 51%; in the assay with COLO 205 colon, 68%; in the assay on DU-145 prostate it was 129%; with MALME-3M melanoma, 82.9%. Besides, the growth in the assay on MDA-MB-231 breast was 85.4%; in the assay on RXF 393 renal, 69.2%; in the assay with SF-268 CNS, 129%; in the assay on SF-295 CNS, 73.2%; in the assay with SF-539 CNS it was 59%; in the assay with UACC-257 melanoma, 69.9%. For the same molecule, the growth in the assay with M14 melanoma was 74.2%.
With `CC(C)=CCCC(C)C1=C(O)C(=O)C(C)=CC1=O` (stereo unspecified), the growth is 97% in the assay with NCI-H23 lung; 94.8% with NCI-H226 lung; 112% in the assay on NCI-H322M lung; 125% in the assay with HOP-62 NSCLC; 124% in the assay with NCI-H460 lung; -55.5% (active) in the assay with NCI-H522 lung. In addition, the growth in the assay with A549/ATCC NSCLC was 110%; in the assay on 786-0 renal, 93.2%; with COLO 205 colon, 50.3%; in the assay on DU-145 prostate, 99.6%; in the assay with K-562 leukemia it was -45.3% (active); in the assay with MALME-3M melanoma, 69.3%. For the same molecule, the growth is 40.5% in the assay on MDA-MB-231 breast; 58.5% with RXF 393 renal; 93.7% in the assay on SF-268 CNS; 120% with SF-295 CNS; 96.3% in the assay with SF-539 CNS; 120% in the assay on UACC-257 melanoma. Also, the growth with M14 melanoma was 107%.
Regarding `CC/C(=C(/CC)c1ccc(O)cc1)c1ccc(O)cc1`, the growth in the assay on NCI-H23 lung was 75.8%; in the assay with NCI-H226 lung it was 82.7%; in the assay with NCI-H322M lung, 77.6%; with HOP-62 NSCLC, 70.8%; with NCI-H460 lung, 85.6%; with HOP-92 NSCLC, 58.1%. Besides, the growth with NCI-H522 lung is 61%; with 786-0 renal, 80%; with COLO 205 colon it was 97.6%; in the assay with DU-145 prostate, 84.1%; with K-562 leukemia it was 27.5%; in the assay with MALME-3M melanoma it was 54.5%. The growth is 58.7% with MDA-MB-231 breast; 65.1% in the assay with RXF 393 renal; 63.9% in the assay on SF-268 CNS; 43.9% in the assay with SF-295 CNS; 68.3% with SF-539 CNS; 68.9% in the assay with UACC-257 melanoma. In addition, the growth with M14 melanoma was 43.9%.
Turning to `O=C1/C(=C/c2ccccn2)CCc2ccccc21`, the growth was 105% in the assay on NCI-H23 lung; 98.2% in the assay on NCI-H226 lung; 113% in the assay with NCI-H322M lung; 113% in the assay with HOP-62 NSCLC; 102% in the assay on NCI-H460 lung; 91.5% with HOP-92 NSCLC. The growth in the assay on NCI-H522 lung is 89.9%; with A549/ATCC NSCLC, 99.3%; in the assay with 786-0 renal, 101%; in the assay with DU-145 prostate it was 103%; with K-562 leukemia, 7.2% (active); with MALME-3M melanoma, 103%. Besides, the growth is 106% with MDA-MB-231 breast; 107% with RXF 393 renal; 102% in the assay with SF-268 CNS; 96.8% in the assay with SF-295 CNS; 95.4% in the assay on SF-539 CNS; 105% with UACC-257 melanoma. In addition, the growth with M14 melanoma was 108%.
`O=[N+]([O-])c1cc(-c2ccccc2)c(O)c([N+](=O)[O-])c1`: the growth in the assay on NCI-H23 lung is 83.7%; with NCI-H226 lung, 82.5%; with NCI-H322M lung it was 126%; in the assay on HOP-62 NSCLC, 92.5%; in the assay with NCI-H460 lung, 65.9%; in the assay with HOP-92 NSCLC, 3.74% (active). The growth is 86.8% in the assay on A549/ATCC NSCLC; 106% with COLO 205 colon; 107% in the assay with DU-145 prostate; 68.9% in the assay on K-562 leukemia; 120% with MALME-3M melanoma; 71.3% with MDA-MB-231 breast. For the same molecule, the growth with RXF 393 renal was 99.1%; with SF-268 CNS it was 79%; with SF-539 CNS, 84.7%; in the assay with UACC-257 melanoma, 94.9%; with M14 melanoma, 101%.
Consider `CN(C)c1ccc(/C=C/c2cc[n+](C)c(/C=C/c3ccc(N(C)C)cc3)c2)cc1`, for which the growth is 10.5% with NCI-H23 lung; 34.1% with NCI-H226 lung; -9.9% (active) in the assay on NCI-H322M lung; 19.3% with HOP-62 NSCLC; 10.6% in the assay with NCI-H460 lung; -20.2% (active) with NCI-H522 lung. For the same molecule, the growth with A549/ATCC NSCLC is 14.5%; in the assay with 786-0 renal it was 22.6%; in the assay on COLO 205 colon it was -68.7% (active); with DU-145 prostate it was 23%; with K-562 leukemia, 4.82% (active); in the assay with MALME-3M melanoma, 1.82% (active). Further, the growth was 8.47% (active) in the assay with MDA-MB-231 breast; 28.3% in the assay with RXF 393 renal; 24.2% with SF-268 CNS; -3.21% (active) with SF-295 CNS; 27.1% in the assay with SF-539 CNS; -18.8% (active) with UACC-257 melanoma. Further, the growth in the assay on M14 melanoma is 14.4%.
In the case of `C1=C(c2ccccc2)c2ccccc2C1`, the growth with NCI-H23 lung was 98.5%; with NCI-H226 lung it was 96.3%; with NCI-H322M lung, 78.4%; with HOP-62 NSCLC, 94%; with NCI-H460 lung, 99.5%; with HOP-92 NSCLC, 74.8%. In addition, the growth with NCI-H522 lung was 96%; in the assay with A549/ATCC NSCLC, 106%; in the assay on 786-0 renal, 86.4%; with DU-145 prostate, 109%; with K-562 leukemia, 88.3%; in the assay with RXF 393 renal, 106%. For the same molecule, the growth with SF-268 CNS is 96.6%; in the assay with SF-295 CNS, 91%; with SF-539 CNS, 99.5%; in the assay with UACC-257 melanoma, 133%; with M14 melanoma, 92.2%.
For `Oc1ccc(Nc2ccc3ccccc3c2)cc1`, the growth with NCI-H23 lung is 69%; with NCI-H226 lung, 89.2%; in the assay with NCI-H322M lung it was 33.9%; in the assay with HOP-62 NSCLC, 57.4%; with NCI-H460 lung it was 59.4%; in the assay on HOP-92 NSCLC, 55.9%. Further, the growth in the assay with A549/ATCC NSCLC was 55.3%; in the assay on 786-0 renal, 46.7%; in the assay with COLO 205 colon, 96.1%; with DU-145 prostate it was 51.2%; in the assay on K-562 leukemia, 26.5%; with MALME-3M melanoma, 92.9%. The growth in the assay on MDA-MB-231 breast is 36%; in the assay on RXF 393 renal it was 78.3%; with SF-268 CNS it was 50.4%; in the assay on SF-295 CNS, 67.7%; with SF-539 CNS it was 36.6%; in the assay with UACC-257 melanoma it was 73.7%. Besides, the growth in the assay on M14 melanoma is 53.3%.
In the case of `CC(C)c1ccc(Nc2n[nH]c(=S)s2)cc1`, the growth in the assay on NCI-H23 lung was 87.1%; in the assay with NCI-H226 lung it was 105%; with NCI-H322M lung, 102%; in the assay on HOP-62 NSCLC, 99.4%; in the assay with NCI-H460 lung it was 114%; in the assay with HOP-92 NSCLC, 82.6%. The growth in the assay on A549/ATCC NSCLC is 101%; with 786-0 renal it was 96.8%; in the assay on COLO 205 colon it was 116%; in the assay on DU-145 prostate, 104%; with K-562 leukemia, 95.5%; in the assay with MALME-3M melanoma, 102%. The growth in the assay with MDA-MB-231 breast was 89.1%; in the assay with RXF 393 renal, 109%; with SF-268 CNS, 107%; in the assay with SF-295 CNS, 90.4%; with SF-539 CNS it was 104%; in the assay with M14 melanoma, 93.5%.
Turning to `O=C1c2ccccc2Cc2cccc(Cl)c21`, the growth was 95.5% in the assay with NCI-H23 lung; 94.6% in the assay on NCI-H226 lung; 85.4% with NCI-H322M lung; 98.8% in the assay on HOP-62 NSCLC; 117% in the assay with NCI-H460 lung; 110% in the assay with HOP-92 NSCLC. Further, the growth in the assay on NCI-H522 lung was 85.8%; in the assay with A549/ATCC NSCLC, 91.7%; with 786-0 renal, 89.1%; in the assay with K-562 leukemia it was 91.5%; in the assay with MALME-3M melanoma it was 94.2%; with MDA-MB-231 breast it was 95.4%. The growth with RXF 393 renal was 89.7%; in the assay with SF-268 CNS, 93%; in the assay with SF-295 CNS, 90.9%; with SF-539 CNS it was 98.1%; in the assay on UACC-257 melanoma, 104%; with M14 melanoma it was 111%.
